# Laboratory results: ChEMBL document CHEMBL3988442, “University of Dundee, Small-Polar-MMV Screening Library” (2021)
# The whole screen tested about 66,000 compounds, of which about 960 (1.5%) showed an effect of 50% or more. The full list was thinned out, with strong results kept by preference.
# Tested on: Trypanosoma brucei
# Experiment: Trypanosoma brucei 72 hour study
# Type: functional, organism-based
# Design: scale not given: in the data most compounds retested in dose-response had high values
smiles,measurement,setting,value
CN1CC2(CCN(Cc3cccnc3)CC2)c2cc(F)ccc21,Percent Effect,"30.3 µM, […]",-24.44%
CCC(C)NC(=O)c1nnn(-c2cccc3c2CCN(C)C3)c1C (centres undefined),Percent Effect,"30 µM, 30.03 µM",31.65%
Cl.c1cc(NCc2ccncc2)nc(C2CCCNC2)c1 (centres undefined),Percent Effect,"30.3 µM, […]",-1.5%
CS(=O)(=O)N1CCC2(CC1)CN(CC1CCOC1)c1ccccc12.O=C(O)C(F)(F)F (centres undefined),Percent Effect,"30.3 µM, […]",18.78%
FC1(F)CCN(Cc2cccnc2)CC12CCN(c1ccccc1)C2.O=C(O)C(F)(F)F.O=C(O)C(F)(F)F.O=C(O)C(F)(F)F (centres undefined),Percent Effect,"30.3 µM, […]",100.3%
O=S(=O)(NCCc1nc(-c2cccnc2)n[nH]1)NCc1ccccc1,Percent Effect,"30.3 µM, […]",-84.2%
CN(Cc1cccnc1)C1CC2(CCN(Cc3ccccn3)CC2)C1.O=C(O)C(F)(F)F.O=C(O)C(F)(F)F.O=C(O)C(F)(F)F,Percent Effect,"30.3 µM, […]",-569.4%
NC1(C(=O)NCC2CCCN(Cc3cccc4nonc34)C2)CCC1 (centres undefined),Percent Effect,"30 µM, 30.03 µM",54.97%
CCN1C[C@@H]2[C@@H](OC)CCN(S(=O)(=O)c3ccccc3F)[C@@H]2C1.O=C(O)C(F)(F)F,Percent Effect,"30 µM, 30.03 µM",30.94%
CC(C)n1ccnc1C1CCN(Cc2ccc(Cl)c(F)c2)CC1,Percent Effect,"30 µM, 30.03 µM",33.49%
Cc1c(CN2CC[C@@H](N3CCC(O)CC3)[C@H](O)C2)[nH]c2ccc(Cl)cc12,Percent Effect,"30 µM, 30.03 µM",-14.51%
Cn1nc(C(=O)N2CCOCC2)c2c1CN(CC1CC1)C2.O=C(O)C(F)(F)F.O=C(O)C(F)(F)F,Percent Effect,"30.3 µM, […]",-90.45%
Cc1cc(CNC(=O)c2cc(NC(=O)C(C)C)ccc2Cl)no1,Percent Effect,"30.3 µM, […]",-13.13%
Cc1cccc(CNC2CCCc3c2cnn3C)c1.Cl (centres undefined),Percent Effect,"30 µM, 30.03 µM",5.756%
CC(C)CCN(CCC(C)C)Cc1nc2c(cnn2C)c(=O)[nH]1,Percent Effect,"30.3 µM, […]",99.67%
COCCN1CCC(CNC(=O)C2(c3ccccc3)CCOCC2)C1 (centres undefined),Percent Effect,"30.3 µM, […]",-10.94%
CC(C)NC(=O)c1csc(NC2CC2)n1,Percent Effect,"30 µM, 30.03 µM",-15.9%
CCC(CC)C(=O)N1CCc2nc(N3CCCC3)nc(C)c2CC1,Percent Effect,"30 µM, 30.03 µM",-41.54%
O=C(NCc1cnn(-c2ccc(F)cc2F)c1)C1CCCO1 (centres undefined),Percent Effect,"30 µM, 30.03 µM",6.462%
CN1CCCC(c2ccnc(C(=O)NC3CC3)c2)C1 (centres undefined),Percent Effect,"30.3 µM, […]",-4.506%
Cn1nc(CN2CCCN(C3CCCC3)CC2)c2c(Cl)cccc21,Percent Effect,"30.3 µM, […]",100.6%
O=C(O)C(F)(F)F.O=C(O)C(F)(F)F.O=C(O)CN1CCCC2(CCN2Cc2cccc(F)c2)C1 (centres undefined),Percent Effect,"30.3 µM, […]",-49.81%
CNc1nc(C2CCCN2C(C)=O)nc2c1CN(CCO)CC2.O=CO (centres undefined),Percent Effect,"30.3 µM, […]",20.17%
Cc1cccc(C2(O)CCN(Cc3ccccc3N3CCCC3)CC2)c1,Percent Effect,"30.3 µM, […]",93.6%
O=C(NCCC1COc2ccccc2O1)c1ccc(-c2cc[nH]n2)nc1 (centres undefined),Percent Effect,"30 µM, 30.03 µM",51.23%
O=C(NCCCn1ccccc1=O)c1cnc(-c2ccsc2)s1,Percent Effect,"30 µM, 30.03 µM",22.57%
Cc1cc(C)c2cc(CNCc3ccccc3)c3nn(C)c(=O)n3c2c1,Percent Effect,"30.3 µM, […]",17.22%
CCS(=O)(=O)N1Cc2ccccc2CC1C(=O)OCc1c(C)noc1C (centres undefined),Percent Effect,"30 µM, 30.03 µM",-54.09%
CCn1cc(-c2cc(-c3cc(CC(=O)O)cs3)nc(N)c2C#N)c(C)n1,Percent Effect,"30 µM, 30.03 µM",-31.42%
CC(C)C(=O)N1CC[C@H]2N(C)CC[C@@]2(C(=O)Nc2cccnc2)CC1.O=C(O)C(F)(F)F.O=C(O)C(F)(F)F,Percent Effect,"30.3 µM, […]",-93.75%
O=C(CCNCc1cc(O)c2cc(F)ccc2n1)N1CCCC1,Percent Effect,"30 µM, 30.03 µM",-42.31%
CCOCC(=O)N1C[C@@H]2CCN(c3cnccn3)C[C@@H]2C1.O=C(O)C(F)(F)F,Percent Effect,"30.3 µM, […]",-17.39%
c1ccc(-c2nc(CCNc3nnc(C4CCC4)o3)no2)cc1,Percent Effect,"30.3 µM, […]",99.59%
Cl.O=C(c1cc2c(s1)CCCC2)N1CCc2nc(C3CCCN3)ncc2C1 (centres undefined),Percent Effect,"30.3 µM, […]",6.632%
Cc1ccc(C)c(CSc2nnc(C(N)C(C)C)o2)c1.Cl (centres undefined),Percent Effect,"30 µM, 30.03 µM",-51.12%
O=C(CN1CC(c2nc(C3CC3)no2)C1)N1CCOCC1.O=C(O)C(=O)O,Percent Effect,"30 µM, 30.03 µM",47.84%
CN1C(=O)CC[C@]12CC[C@@H](NCc1ccsc1)CC2.O=C(O)C(F)(F)F,Percent Effect,"30.3 µM, […]",8.729%
COc1cc(C(=O)N(Cc2ccco2)C2CC2)cc2c1OCCO2,Percent Effect,"30 µM, 30.03 µM",51.93%
CN(C)C(=O)c1cnc2n1CCN(Cc1ccccc1)C2.O=C(O)C(F)(F)F,Percent Effect,"30 µM, 30.03 µM",-11.93%
Cc1cc(C)c2cc(CNC(C)C)c3nn(C)c(=O)n3c2c1,Percent Effect,"30.3 µM, […]",99.68%
Cc1cccnc1NCCNC(=O)c1cnc(-c2ccccn2)nc1O,Percent Effect,"30 µM, 30.03 µM",99.84%
COc1ccnc(N2CCc3ccc(OC(F)F)cc3C2)n1,Percent Effect,"30.3 µM, […]",7.96%
O=C(O)C1CN(c2cncc(Cc3ccccc3F)n2)C1,Percent Effect,"30.3 µM, […]",-23.43%
COc1cccc(Nc2nc(C3CCCNC3)c3ccccn23)c1.Cl (centres undefined),Percent Effect,"30.3 µM, […]",-1.342%
CSCC[C@@H](CO)Nc1ccc(-c2nc(C3CC3)no2)cn1,Percent Effect,"30.3 µM, […]",19.73%
CN(Cc1cccnc1)C1CC2(CCN(c3ncccn3)CC2)C1.O=C(O)C(F)(F)F.O=C(O)C(F)(F)F,Percent Effect,"30.3 µM, […]",-50.17%
O=c1[nH]ncc(NCCOc2ccc3c(c2)CCC3)c1Cl,Percent Effect,"30 µM, 30.03 µM",6.404%
Cc1noc([C@]23COC[C@H]2CN(C(=O)COC2CCCC2)C3)n1,Percent Effect,"30.3 µM, […]",-59.73%
O=C(c1ccc(-c2cc[nH]n2)cc1)N1CC[C@H](CO)[C@H](O)C1,Percent Effect,"30 µM, 30.03 µM",0.05802%
CCCn1cc(-c2cc(-c3cnc(OC)nc3)c(C#N)c(N)n2)c(C)n1,Percent Effect,"30 µM, 30.03 µM",73.84%
Cc1oc(-c2cc(F)cc(F)c2)nc1CN1C[C@@H](C)NC[C@@H]1C,Percent Effect,"30.3 µM, […]",16.81%
CNCC(=O)N1CCCC1c1cncc(Oc2ccc(F)cc2)n1.Cl (centres undefined),Percent Effect,"30.3 µM, […]",-5.938%
COc1ccc(CN2CCC3(CC2)CCN(CC(C)C)C3=O)cc1.O=C(O)C(F)(F)F,Percent Effect,"30.3 µM, […]",0.8917%
COc1cccc(CN2CCCCC2c2n[nH]cc2-c2cc(C)no2)c1.Cl (centres undefined),Percent Effect,"30.3 µM, […]",52.03%
COc1ccc(CN2CCCCC2c2n[nH]cc2-c2cc(C)no2)cc1.Cl (centres undefined),Percent Effect,"30.3 µM, […]",57.52%
CC(C)c1nc(CNC2CCN(S(C)(=O)=O)CC2)cs1,Percent Effect,"30.3 µM, […]",-4.773%
CC(C)Cn1ccc2c(NC(=O)c3n[nH]c4c3CCC4)cccc21,Percent Effect,"30 µM, 30.03 µM",8.967%
CCc1nc(C2CCCN2C(=O)c2cc[nH]n2)no1 (centres undefined),Percent Effect,10 µM,-9.958%
same,Percent Effect,"30.3 µM, […]",8.971%
O=C(NCc1ccco1)N1CCC(n2ccc(C(F)(F)F)n2)CC1,Percent Effect,"30 µM, 30.03 µM",-15.14%
O=C(O)C(F)(F)F.c1coc(CN2CC[C@H]3O[C@@H](COCC4CC4)CC[C@H]32)c1,Percent Effect,"30 µM, 30.03 µM",-38.88%
Cc1nc(CN2C(=O)CC[C@@H]3[C@H]2CCN3C2CCOCC2)cs1.O=C(O)C(F)(F)F,Percent Effect,"30 µM, 30.03 µM",-42.08%
CC(=O)N1CCC2(CC1)CCN(C(=O)c1cccc(C(F)(F)F)c1)C2,Percent Effect,"30 µM, 30.03 µM",38.42%
Cc1nccc(NCc2cncc3c2CCN(CC2CC2)C3)n1.Cl.Cl,Percent Effect,"30.3 µM, […]",-82.02%
COCCN1CCN(CCS(=O)(=O)c2cccc(OC)c2)CC1,Percent Effect,"30.3 µM, […]",-9.149%
COc1cccc(S(=O)(=O)CCN2CCN(CC(F)F)CC2)c1,Percent Effect,"30.3 µM, […]",100.9%
COc1cccc(S(=O)(=O)CCN2CCN(CCO)CC2)c1,Percent Effect,"30.3 µM, […]",19.12%
O=C(NCC1CC1)[C@@H]1CCO[C@@H]2CCN(Cc3ccsc3)C[C@H]21.O=C(O)C(F)(F)F,Percent Effect,"30.3 µM, […]",-183.8%
O=C1CC(c2ccc(O)cc2)c2c(c(C(=O)O)cn2-c2ccccc2)N1 (centres undefined),Percent Effect,"30 µM, 30.03 µM",-5.69%
O=C1CC(c2ccccc2)c2c(c(C(=O)O)cn2-c2ccccc2)N1 (centres undefined),Percent Effect,"30 µM, 30.03 µM",-0.2399%
O=C1CC(c2cccc(O)c2)c2c(c(C(=O)O)cn2-c2ccccc2)N1 (centres undefined),Percent Effect,"30 µM, 30.03 µM",55.14%
CC(=O)N1CCC2(CCN(C(=O)c3cccc(C(F)(F)F)c3)CC2)C1,Percent Effect,"30 µM, 30.03 µM",-21.66%
Cc1ccc(NC(=O)Cn2cc(I)cn2)cc1C,Percent Effect,"30 µM, 30.03 µM",-62.87%
COC(=O)CNC(=O)CCc1cc(Cl)cs1,Percent Effect,"30 µM, 30.03 µM",30.07%
CC(C)NC(=O)CCNC(=O)CCc1cc(Br)cs1,Percent Effect,"30 µM, 30.03 µM",-16.2%
CC(C)NC(=O)CCNC(=O)CCc1cc(Cl)cs1,Percent Effect,"30 µM, 30.03 µM",67.45%
CC(C)CN1C(=O)C2(CCN(Cc3ccc(F)cc3)C2)c2ccccc21 (centres undefined),Percent Effect,"30.3 µM, […]",100.2%
Cc1ccc(CN2CCC3(C2)C(=O)N(CC(C)C)c2ccccc23)s1 (centres undefined),Percent Effect,"30 µM, 30.03 µM",-8.12%
CC(C)CN1C(=O)C2(CCN(Cc3ccoc3)C2)c2ccccc21.O=C(O)C(F)(F)F (centres undefined),Percent Effect,"30.3 µM, […]",-10.51%
COCCN1CCC2(CC1)CC(NC(=O)COC)c1ccccc1O2.O=C(O)C(F)(F)F (centres undefined),Percent Effect,"30.3 µM, […]",-14.34%
CN(C)C(=O)c1n[nH]c2c1CN(CC1CCC1)C2.O=C(O)C(F)(F)F.O=C(O)C(F)(F)F,Percent Effect,"30.3 µM, […]",-41.36%
CC(C)CC(=O)N1C[C@@H]2CCN(c3ncccn3)C[C@@H]2C1.O=C(O)C(F)(F)F,Percent Effect,"30.3 µM, […]",-27.97%
Cc1cnc(C(=O)N2C[C@H]3CN(Cc4nccs4)C[C@H]3C2)cn1,Percent Effect,"30 µM, 30.03 µM",-50.26%
O=C(N1CCCC1)N1Cc2nccn2CC(COc2cccnc2)C1.O=C(O)C(F)(F)F (centres undefined),Percent Effect,"30.3 µM, […]",-5.824%
O=C(NCc1nn(-c2ccccc2)c2c1CCC2)N1CCSCC1,Percent Effect,"30 µM, 30.03 µM",-15.48%
O=C(NCCc1ccn(-c2ccccc2)n1)N1CCSCC1,Percent Effect,10 µM,92.88%
O=C(NCCNc1ccccn1)N1CCSCC1,Percent Effect,"30 µM, 30.03 µM",-32.01%
CC1(C)CN(C(=O)NCCc2ccn(-c3ccccc3)n2)CCO1,Percent Effect,"30 µM, 30.03 µM",-25.69%
CCC(C(=O)NCCc1ccn(-c2ccccc2)n1)N1CCCC1=O (centres undefined),Percent Effect,"30 µM, 30.03 µM",-6.42%
O=C(NCCc1ccn(-c2ccccc2)n1)N1CCC1,Percent Effect,"30 µM, 30.03 µM",105.4%
O=C(O)C(F)(F)F.c1csc(CN2C[C@H](OCC3CCOCC3)[C@H]3COC[C@H]32)n1,Percent Effect,"30.3 µM, […]",-15.06%
CS(=O)(=O)N1CC[C@H]2OCC[C@@]2(C(=O)NCCc2ccccn2)C1.O=C(O)C(F)(F)F,Percent Effect,"30.3 µM, […]",-43.43%
CC(C)(C)n1ncc(NCC(O)c2ccc(F)c(F)c2)c(Cl)c1=O (centres undefined),Percent Effect,"30 µM, 30.03 µM",-7.617%
CN(Cc1ccccn1)C(=O)[C@H]1CO[C@H]2CCN(CC3CC3)C[C@H]2C1.O=C(O)C(F)(F)F.O=C(O)C(F)(F)F,Percent Effect,"30.3 µM, […]",-96.69%
